# Shown are actives, neighbours in structure and some others; about 21% of the full set was active somewhere.
# Shiga toxin inh: Shiga toxin inhibition | AID 2315 | inhibition, % at 38.7 µM | Vero cells, Shiga toxin protein synthesis inhibition reporter | hit rate 9.2% among 290,000; in the data active means inhibition mostly above about 28%, no sharp cut-off; inactive means mostly below about 43%; further: 0% is about no effect
# SARS PLP yeast: SARS-CoV PLP inhibition in yeast | Potency, µM (highest dose often 32.9 µM), without a hit: at the top dose activity, positive = growth rescue, most hits filed as activators | S. cerevisiae expressing SARS-CoV PLpro, growth rescue | hit rate 0.19% among 330,000; calls by dose curve; further: potency means the concentration at half of the fitted maximal effect; 0% is about no effect; nearly all actives have a fitted effect of over 55% in size
# Cycloheximide cs: affects cycloheximide protein synthesis inhibition readout, counter-screen | max response, % | hit rate 12% among 300,000 | cell reporter, cycloheximide protein synthesis inhibition counterscreen; in the data active means max response mostly above about 13%, no sharp cut-off; inactive means mostly below about 14%; further: read at 38.3 µM for the half of the compounds with a filed dose; 0% is about no effect
# Pf growth 48h: P. falciparum growth inhibition at 48 hours (one generation); P. falciparum luciferase growth in erythrocytes, 48 h; Potency, µM (highest dose often 28.7 µM), for inactives: at the top dose activity change, negative = inhibition, usual class: inhibitors; hit rate 5.9% among 310,000; further: potency means the concentration at half of the fitted maximal effect; on the % scale 0 is the no-effect control and ±100 the full control effect
#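 Erythrocytes infected with P. falciparum carrying an integrated firefly luciferase reporter (2% hematocrit, 0.1% parasitemia final) were exposed to compounds in RPMI 1640 with 0.5% Albumax at 37 C, 5% CO2. Growth inhibition was scored as reduced luminescence.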
# Pf growth 96h: P. falciparum growth inhibition at 96 hour, primary screen for plastid delayed-death inhibitors; P. falciparum luciferase reporter growth, 96 h; Potency, µM (highest dose often 28.7 µM), for inactives: at the highest dose activity change, negative = inhibition, usual class: inhibitors; hit rate 6.9% among 320,000; AID 504834; further: potency means the concentration at half of the fitted maximal effect; on the % scale 0 is the no-effect control and ±100 the full control effect
#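 Luminescence readout: decreased luciferase signal marks inhibited growth of reporter-expressing P. falciparum in infected red cells (2% hematocrit, 0.05% parasitemia final), exposed to compound two generations (96 h, 37 C, 5% CO2).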
# NS1 function inh: inhibitors of influenza NS1 protein function | hit rate 0.4% among 270,000 | Potency, µM (highest dose often 46.1 µM), for the others: top-dose activity, positive = more growth; calls by dose curve; further: potency means the concentration at half of the fitted maximal effect; actives are rising curves; nearly all actives have a fitted effect of over 50% in size
#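 A cell-based growth assay was used: compounds that relieve NS1-induced slow growth of budding yeast raise OD600. Assay medium was yeast nitrogen base with ammonium sulphate and -URA supplement, pH 6.0, with 2% galactose.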
# * = called active by the depositor; ? = inconclusive; / = not tested or not shown; + = active, no number. Unless noted, the call rests on the fitted dose curve; in most records, active means well fitted inhibition curve with a large enough effect; inconclusive means small, poorly fitted or top-dose-only effect, or another doubt; inactive means no such curve, though single readings can be large or run the other way.
SMILES,Shiga toxin inh,SARS PLP yeast,Cycloheximide cs,Pf growth 48h,Pf growth 96h,NS1 function inh
CC(C)(Cc1ccccc1)/[N+]([O-])=C\c1ccc(C(F)(F)F)cc1,/,0%,/,?,34%,/
O=C(Nc1ccc(F)cc1)C1CCCO1 (centres undefined),-9,1%,2,12%,13%,6%
Cc1nc(-c2cccnc2)sc1C(=O)Nc1cccc(C(F)(F)F)c1,-15,-14%,-1,?,12µM*,1%
CN(Cc1ccccc1)c1ccc2nnc(-c3ccccc3)n2n1,-14,9%,-4,4.1µM*,?,-3%
COC(=O)CNc1nc(Cl)nc(Nc2ccc(Cl)cc2)n1,-13,0%,-1,-7%,-25%,/
CCOC(=O)C1=C(Nc2ccc(C)cc2)CC(C)(O)C(C(=O)OCC)C1c1ccccc1 (centres undefined),-9,12%,7,12µM*,13µM*,?
O=C(CCCCCN1C(=O)CCC1=O)Nc1ccc(Cl)c(C(F)(F)F)c1,26,1%,14,47%,/,0%
N#CC1=C(N)NC(SCc2ccc(F)cc2)=C(C#N)C12CCCCC2,-14,-8%,1,?,?,-18%
CCCCNC(=O)c1ccc(NC(=O)C2CCCO2)cc1 (centres undefined),10,0%,11*,57%,17%,-9%
COc1cccc(-c2csc(N3CCN(C(=S)Nc4cccc(C)c4)CC3)n2)c1,41,-1%,18*,?,?,?
CSc1ccc(/C=N/n2c(C)nc3ccccc3c2=O)cc1,30,1%,23*,55%,45%,3%
CCc1ccc(NC(=O)c2cnc3scc(C)n3c2=O)cc1,11*,-3%,34*,53%,63%,-72%
COc1ccc(-c2noc(N3CCC(C(=O)NCCCN4CCCC(C)C4)CC3)n2)cc1 (centres undefined),18,1%,+,-5%,8%,-1%
CC(=O)N1CCN(Cc2nc3scc(-c4ccccc4)c3c(=O)[nH]2)CC1,11,1%,-3,?,13µM*,/
COc1cccc(NC(=O)N2CCN(c3nc(-c4cccc(OC)c4)cs3)CC2)c1,2,-1%,10,?,?,0%
Cc1nc2ccccc2c(=O)n1/N=C/c1ccccn1,22,-3%,28*,166%,111%,-58%
CC(=O)c1sc(-c2ccc(Cl)cc2)nc1C,53*,0%,26*,41%,111%,-5%
N=C1/C(=C/c2ccc(OCc3ccccc3)cc2)C(=O)N=C2SC(CC(=O)N3CCOCC3)=NN12,32,-10%,15*,25%,50%,-50%
CCC(C)c1ccccc1N1CC(C(=O)Nc2ccccc2N2CCCC2)CC1=O (centres undefined),-13,5%,-2,?,?,0%
CN(C)C(=O)Oc1ccc(C(=O)c2ccccc2)cc1,42*,-7%,40*,102%,/,-13%
COc1ccc(Cn2nnnc2CN(Cc2cc3cccc(C)c3[nH]c2=O)C2CCCC2)cc1,0,-3%,1,10µM*,24%,-43%
CCN(C[C@H]1N[C@@](CC)(C(=O)OC)[C@H]2C(=O)N(Cc3ccccc3)C(=O)[C@@H]12)C(=O)C1CCCCC1,/,0%,/,/,/,/
CCC(NC(=S)NC1CCCCC1)c1ccc(C(C)C)cc1 (centres undefined),4,-8%,-3,8.3µM*,3.3µM*,-78%
O=C(CCN1C(=O)/C(=C\c2cccs2)SC1=S)NC1=NCCS1,-5,-11%,-5,13%,30%,13%
O=C(Nc1ccsn1)c1ccc(Cl)cc1Cl,47*,1%,41*,134%,137%,7%
SMILES,Shiga toxin inh,SARS PLP yeast,Cycloheximide cs,Pf growth 48h,Pf growth 96h,NS1 function inh
COc1ccc(-c2c(-c3cc(OC)cc(OC)c3)n(C)c3ccc(-c4ccc(OC)nc4)cc23)cc1,/,-1%,/,?,?,/
C=CCSc1nc(C)c(CC(=C)C)c(=O)[nH]1,-12,1%,-1,40%,?,0%
COc1ccc(NC(=O)c2ccc3nc(C)sc3c2)cc1,129*,-3%,64*,70%,?,-32%
Cc1nc2ccccc2c(=O)n1/N=C/c1ccc([N+](=O)[O-])o1,56*,-7%,34*,13µM*,5.9µM*,-56%
Cc1cc(NC(=O)COC(=O)C2CC(=O)N(c3cccc(Cl)c3)C2)no1 (centres undefined),-7,1%,1,-1%,50%,-11%
COC(=O)c1[nH]c2ccc(C)cc2c1NC(=O)CN1CCN(c2ccccc2)CC1,-9,-9%,1,10µM*,/,-9%
CCN(CC)S(=O)(=O)c1ccc2[nH]c(=O)cc(C(=O)Nc3ccccc3N3CCCC3)c2c1,-3,2%,-2,?,?,-3%
O=C(Nc1scc(-c2ccc(F)cc2)c1C(=O)O)c1ccco1,92*,-9%,56*,27%,/,-138%
Cc1cccc(NC(=O)c2cccc(N3C(=O)C4CCC(C)CC4C3=O)c2)c1C (centres undefined),-8,0%,-3,-29%,38%,3%
O=C(C1CCN(S(=O)(=O)c2ccccc2)CC1)N(CCc1ccccc1)Cc1ccco1,14,0%,0,13µM*,29%,-7%
CCOC(=O)Nc1ccc2c(c1)N(C(=O)CN1CCN(C)CC1)c1ccccc1S2,-4,4%,-1,9.3µM*,124%,-11%
COC(=O)c1ccccc1S(=O)(=O)N1CCC(C(=O)Nc2ccc(N3CCOCC3)cc2)CC1,/,0%,/,/,/,/
COc1ccc(-c2ccc(N)cn2)cn1,/,0%,/,79%,82%,/
O=C(c1ccc2c(c1)OCO2)N1CCCc2ccccc21,74*,1%,40*,20%,/,-12%
C=C(C)Cc1c(C)nc(-c2ccccc2)[nH]c1=O,38*,14%,18*,?,/,-8%
CC(=O)CCc1ccccc1,/,3%,/,?,23%,/
Cc1ccc(/C=N/c2sc(Cc3ccccc3)c(C)c2C(N)=O)o1,-6,-4%,-4,2%,?,-3%
Cc1noc(NS(=O)(=O)c2ccc(N/C=C\C(=O)c3cccc4ccccc34)cc2)c1C,40,-2%,12,24%,?,/
CCOc1ccc(OCCC(=O)OCC(=O)NNC(=O)c2ccccc2)cc1,/,0%,/,-7%,?,/
CCN(CC)C(=O)Oc1ccc2ccccc2c1Br,76*,-1%,25*,188%,-13%,/
COc1ccc(OC)c(C2C(C(=O)O)c3ccccc3C(=O)N2C)c1 (centres undefined),21,-4%,-5,0%,9%,5%
CN(C)S(=O)(=O)c1ccc(C(=O)Nc2nnc(SCc3ccccc3)s2)cc1,1,-7%,5,15%,49%,8%

# Assay outcomes deposited in PubChem by National Center for Advancing Translational Sciences (NCATS).
